Assay results: PubChem BioAssay (Tox21)
Where “and” joins values, the source holds several entries; their conditions need not be identical. Equal entries are not always repeated. Records with an inconclusive call do not appear. Entries that show only a call come without a potency. Calls of active or inactive are those of the source. Unless noted, calls follow the shape of the full dose curve.

Key:
[1] = Nuclear factor erythroid 2-related factor 2/antioxidant responsive element (Nrf2/ARE) small molecule agonists: qHTS cell viability counter screen in human keratinocytes (AID 1919968; active = well fitted curve in the direction sought with a large enough effect in the repeat runs; an effect the other way counts as inactive or inconclusive; also: nearly all actives have a fitted effect of over 55% in size; also: potency is read from the fitted curve at half-maximal effect)
Summary of the method: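 KeratinoSens HaCaT cells, 1,500/well, preincubated 5 h, then exposed to compounds in DMSO for 23 h at 37 C/5% CO2. Viability read as CellTiter-Fluor fluorescence after 1 h, in the same wells as the ARE-luciferase read.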

[2] = Nuclear factor erythroid 2-related factor 2/antioxidant responsive element (Nrf2/ARE) small molecule agonists: luciferase reporter gene qHTS assay in human keratinocytes (AID 1919969); also: nearly all actives have a fitted effect of over 35% in size; also: potency is read from the fitted curve at half-maximal effect
[3] = molecular target: Gonadotropin-releasing hormone receptor (Homo sapiens) (UniProt P30968); experiment: Human gonadotropin-releasing hormone receptor (GnRHR) small molecule agonists, calcium flux assay in GnRHR-HEK293 cells (AID 1920063); also: nearly all actives have a fitted effect of over 35% in size
Summary of the method: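 HEK293 cells stably expressing human GnRHR were dye-loaded for 1 h at 37 C. Compound was added in agonist mode and fluorescence (Ex/Em 480/540) recorded kinetically for 3 min. Fifteen concentrations, triplicates.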

[4] = molecular target: KiSS-1 receptor (Homo sapiens) (UniProt Q969F8); experiment: Human kisspeptin (KISS1R) small molecule agonists, calcium flux assay in KISS1R-HEK293 cells (AID 1920064; active = well fitted curve in the direction sought with a large enough effect in the repeat runs; an effect the other way counts as inactive or inconclusive)
Summary of the method: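 HEK293 cells stably expressing human KISS1R were loaded with calcium dye for 1 h at 37 C, then given compound; fluorescence (Ex/Em 480/540) was read kinetically for 3 min. Fifteen concentrations, triplicate.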

[5] = G protein-coupled receptor (GPCR) small molecule agonists, calcium flux assay: HEK293 wild type cell line counter screen (AID 1920065)
Summary of the method: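 Wild-type HEK293 cells plated 18 h, loaded with calcium dye 1 h at 37 C, then compounds added in agonist mode (ATP as positive control). Kinetic fluorescence Ex/Em 480/540 recorded 3 min at 1 sec intervals; 15 concentrations, triplicate.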

[6] = p53 small molecule agonists, cell-based qHTS assay with human liver microsomes (AID 1963577)
Summary of the method: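 Fluorescence of the beta-lactamase reporter in p53RE-bla cells, detected with LiveBLAzer substrate (2 h, room temperature, dark), served as the read-out after 16 h compound exposure at 37 C with human liver microsomes and NADPH, each 0.5 mg/mL final.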

[7] = p53 small molecule agonists, cell-based qHTS assay with rat liver microsomes (AID 1963578)
Summary of the method: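 Cells carrying a p53 response element–beta-lactamase reporter were plated and rested 5 h, then dosed with compound in DMSO plus rat liver microsomes and NADPH, each at 0.5 mg/mL final. After 16 h at 37 C, LiveBLAzer substrate was added for 2 h.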

[8] = p53 small molecule agonists, cell-based qHTS assay with human liver microsomes: qHTS cell viability counter screen (AID 1963579); also: nearly all actives have a fitted effect of over 45% in size
Summary of the method: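 Cytotoxicity counter screen: p53RE-bla, 4,000 cells/well; 5 h settle, 37 C/5% CO2; cpd + HLM 0.5 mg/mL + NADPH 0.5 mg/mL (final); 16 h, 37 C; CellTiter-Glo, 30 min RT, luminescence.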

[9] = p53 small molecule agonists, cell-based qHTS assay with rat liver microsomes: qHTS cell viability counter screen (AID 1963580); also: nearly all actives have a fitted effect of over 45% in size
Summary of the method: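 Intracellular ATP, by CellTiter-Glo luminescence, defines viability. HCT-116 p53RE-bla cells, 4,000 per well, were compound-treated in the presence of rat liver microsomes and NADPH for 16 h at 37 C.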

[10] = p53 small molecule agonists, cell-based qHTS assay: qHTS cell viability counter screen (AID 1963581); also: nearly all actives have a fitted effect of over 45% in size
Summary of the method: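 p53RE-bla HCT-116 cells, compounds added 5 h after plating and incubated 16 h at 37 C. Cytotoxicity measured in the same wells as intracellular ATP by CellTiter-Glo luminescence after 30 min at room temperature.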

[11] = p53 small molecule agonists, cell-based qHTS assay (AID 1963582; active = well fitted activation curve with a large enough effect in the signal ratio in the repeat runs, not every such curve was filed as active; the % refers to the signal ratio)
Summary of the method: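 p53RE-bla reporter cells, compounds added in DMSO after 5 h plating, incubated 16 h at 37 C. Beta-lactamase read via 2 h room-temperature LiveBLAzer B/G FRET substrate, fluorescence intensity.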

[12] = molecular target: 5-hydroxytryptamine receptor 2A (Homo sapiens) (UniProt P28223); experiment: 5-hydroxytryptamine receptor 2A (HTR2A) small molecule antagonists, cell-based qHTS assay (AID 1963586); also: nearly all actives have a fitted effect of over 45% in size
Summary of the method: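 Antagonist-mode intracellular calcium assay: DOI (4 nM) added after 5 min compound pre-incubation at room temperature to dye-loaded HTR2A-CHO cells. Fluorescence followed for 3 min, sampled every second.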

[13] = molecular target: 5-hydroxytryptamine receptor 2A (Homo sapiens) (UniProt P28223); experiment: 5-hydroxytryptamine receptor 2A (HTR2A) small molecule agonists, cell-based qHTS assay (AID 1963587); also: nearly all actives have a fitted effect of over 30% in size
Summary of the method: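 Kinetic calcium-flux fluorescence (2 min, 1 sec intervals) after compound addition in agonist mode. HTR2A-CHO cells were cultured 18 h, then dye-loaded 1 h at 37 C.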

[14] = molecular target: Muscarinic acetylcholine receptor M1 (Homo sapiens) (UniProt P11229); experiment: Cholinergic receptor muscarinic 1 (CHRM1) small molecule antagonists, cell-based qHTS assay (AID 1963588); also: nearly all actives have a fitted effect of over 40% in size
Summary of the method: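 CHRM1-CHO calcium-flux assay, antagonist mode. Cells were seeded 18 h, dye-loaded 1 h at 37 C and given compound for 5 min at RT, then acetylcholine was added at 50nM. FDSS fluorescence was read 3 min; 15 concentrations, three runs.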

[15] = cAMP Responsive Elements (CRE) small molecule agonists, cell-based qHTS assay (AID 1963590)
Summary of the method: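 CRE-bla HEK 293T cells, 2,000/well in DMEM with 10% dialyzed FBS and 25 mM HEPES, pre-incubated 18 h at 37 C, then exposed to compound 3 h at 37 C. Beta-lactamase reporter read with LiveBLAzer B/G FRET substrate after 2 h at room temperature.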

[16] = molecular target: Beta-2 adrenergic receptor (Homo sapiens) (UniProt P07550); experiment: Adrenergic beta2 receptor (ADRB2) small molecule antagonists, cell-based qHTS assay (AID 1963592); also: series mostly up to about 92 µM; nearly all actives have a fitted effect of over 50% in size
Summary of the method: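 Cells (CHO, stable ADRB2 overexpression) incubated 18-20hr at 37C; compounds added from DMSO; agonist mix (1nM isoproterenol, 100uM IBMX, 25uM Ro-20-1724) added; 0.5hr RT; d2-cAMP and anti-cAMP-cryptate added; 1hr RT; 665/615 nm read.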

[17] = molecular target: D(2) dopamine receptor (Homo sapiens) (UniProt P14416); experiment: Dopamine D2 receptor (DRD2) small molecule agonists, cell-based qHTS assay (AID 1963594); also: nearly all actives have a fitted effect of over 35% in size
Summary of the method: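 cAMP accumulation in DRD2-HEK293 cells measured by HTRF after 1 h detection; compounds added 10 min before NKH477 (200nM […]) forskolin-analogue stimulation, 30 min at room temperature, with Ro20-1724 present at 0.1 mM final.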

[18] = molecular target: Beta-2 adrenergic receptor (Homo sapiens) (UniProt P07550); experiment: Adrenergic beta2 receptor (ADRB2) small molecule agonists, cell-based qHTS assay (AID 1963593);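 also: CHO cells stably overexpressing human ADRB2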
Summary of the method: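 CHO cells stably over-expressing ADRB2 were plated overnight at 37C, then dosed with compounds plus a stimulation mix containing 100uM IBMX and 25uM Ro-20-1724 for 0.5hr at room temperature. cAMP was measured by HTRF competition, 1hr.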

[19] = molecular target: D(2) dopamine receptor (Homo sapiens) (UniProt P14416); experiment: Dopamine D2 receptor (DRD2) small molecule antagonists, cell-based qHTS assay (AID 1963595; active = well fitted inhibition curve with a large enough effect in the signal ratio in the repeat runs, with a control signal flat; the % refers to the signal ratio)
Summary of the method: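 Antagonism was scored as restored cAMP in HEK293-DRD2 cells. These cells were stimulated with 200 nM NKH477 and 12 nM quinpirole for 30 min at room temperature, in the presence of 0.1 mM Ro20-1724.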

[20] = cAMP Responsive Elements (CRE) small molecule antagonists, cell-based qHTS assay (AID 1963591; active = well fitted inhibition curve with a large enough effect in the signal ratio in the repeat runs, not every such curve was filed as active; the % refers to the signal ratio)
Summary of the method: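 CRE-bla HEK293T cells plated 18 h, then given compound plus NKH477 at 0.25 uM final for 3 h at 37C. Beta-lactamase reporter read with LiveBLAzer B/G FRET substrate after 2 h at room temperature.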

Chain of 5-hydroxytryptamine receptor 2A (Homo sapiens) (P28223 whole entry, looked up): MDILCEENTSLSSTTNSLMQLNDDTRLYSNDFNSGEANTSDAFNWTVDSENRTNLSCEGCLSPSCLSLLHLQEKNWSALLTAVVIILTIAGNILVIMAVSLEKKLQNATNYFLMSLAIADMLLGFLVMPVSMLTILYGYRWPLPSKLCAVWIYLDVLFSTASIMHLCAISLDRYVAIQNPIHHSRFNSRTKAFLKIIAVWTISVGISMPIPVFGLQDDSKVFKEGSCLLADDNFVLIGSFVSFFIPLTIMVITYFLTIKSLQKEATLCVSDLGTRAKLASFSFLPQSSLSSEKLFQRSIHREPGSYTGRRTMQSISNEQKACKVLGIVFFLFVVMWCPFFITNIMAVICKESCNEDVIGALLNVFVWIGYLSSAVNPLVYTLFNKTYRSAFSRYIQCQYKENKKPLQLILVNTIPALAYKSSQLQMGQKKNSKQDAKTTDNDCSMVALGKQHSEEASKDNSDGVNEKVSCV
Chain of Beta-2 adrenergic receptor (Homo sapiens) (P07550 whole entry, looked up): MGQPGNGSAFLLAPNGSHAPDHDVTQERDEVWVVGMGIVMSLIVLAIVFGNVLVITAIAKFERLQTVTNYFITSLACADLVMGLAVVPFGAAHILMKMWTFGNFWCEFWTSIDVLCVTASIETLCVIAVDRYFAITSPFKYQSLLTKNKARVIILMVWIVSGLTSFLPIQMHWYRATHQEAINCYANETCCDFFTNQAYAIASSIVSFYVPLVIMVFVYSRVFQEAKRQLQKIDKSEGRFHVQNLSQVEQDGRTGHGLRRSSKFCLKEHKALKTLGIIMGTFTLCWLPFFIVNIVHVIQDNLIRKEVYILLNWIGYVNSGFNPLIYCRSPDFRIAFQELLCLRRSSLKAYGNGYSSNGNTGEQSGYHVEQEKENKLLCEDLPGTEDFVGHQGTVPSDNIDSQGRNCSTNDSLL
Chain of KiSS-1 receptor (Homo sapiens) (Q969F8 whole entry, looked up): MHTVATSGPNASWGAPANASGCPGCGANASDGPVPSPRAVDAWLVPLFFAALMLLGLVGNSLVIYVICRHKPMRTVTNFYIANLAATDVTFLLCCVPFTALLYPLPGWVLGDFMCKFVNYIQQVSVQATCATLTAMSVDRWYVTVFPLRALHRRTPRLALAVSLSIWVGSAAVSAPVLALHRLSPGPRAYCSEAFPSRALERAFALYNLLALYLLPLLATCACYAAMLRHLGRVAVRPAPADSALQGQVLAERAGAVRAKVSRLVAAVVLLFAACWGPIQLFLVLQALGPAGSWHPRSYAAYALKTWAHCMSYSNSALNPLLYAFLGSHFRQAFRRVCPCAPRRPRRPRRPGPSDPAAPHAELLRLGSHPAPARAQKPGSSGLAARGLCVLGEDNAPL
Chain of Muscarinic acetylcholine receptor M1 (Homo sapiens) (P11229 whole entry, looked up): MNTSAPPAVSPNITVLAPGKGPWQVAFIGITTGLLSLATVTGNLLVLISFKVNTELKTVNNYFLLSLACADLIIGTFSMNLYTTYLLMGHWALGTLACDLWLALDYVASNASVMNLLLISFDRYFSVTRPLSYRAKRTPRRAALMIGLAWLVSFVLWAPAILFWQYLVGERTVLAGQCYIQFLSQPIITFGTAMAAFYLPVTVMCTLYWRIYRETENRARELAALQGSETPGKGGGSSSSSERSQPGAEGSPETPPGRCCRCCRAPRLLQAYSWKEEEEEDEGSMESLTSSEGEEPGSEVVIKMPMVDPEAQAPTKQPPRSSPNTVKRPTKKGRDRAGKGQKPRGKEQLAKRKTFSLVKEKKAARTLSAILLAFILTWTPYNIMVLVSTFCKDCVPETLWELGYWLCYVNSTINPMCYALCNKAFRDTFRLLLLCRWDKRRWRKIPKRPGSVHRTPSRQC
Chain of Gonadotropin-releasing hormone receptor (Homo sapiens) (P30968 whole entry, looked up): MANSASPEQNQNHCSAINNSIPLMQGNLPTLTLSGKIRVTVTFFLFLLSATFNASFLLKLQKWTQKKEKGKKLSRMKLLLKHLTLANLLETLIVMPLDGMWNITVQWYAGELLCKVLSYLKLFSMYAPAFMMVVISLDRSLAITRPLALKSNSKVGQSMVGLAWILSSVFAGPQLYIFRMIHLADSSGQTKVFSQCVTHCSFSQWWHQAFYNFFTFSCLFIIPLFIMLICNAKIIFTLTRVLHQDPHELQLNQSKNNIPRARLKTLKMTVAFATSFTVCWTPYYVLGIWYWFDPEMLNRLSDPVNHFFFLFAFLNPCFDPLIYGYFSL
Chain of D(2) dopamine receptor (Homo sapiens) (P14416 whole entry, looked up): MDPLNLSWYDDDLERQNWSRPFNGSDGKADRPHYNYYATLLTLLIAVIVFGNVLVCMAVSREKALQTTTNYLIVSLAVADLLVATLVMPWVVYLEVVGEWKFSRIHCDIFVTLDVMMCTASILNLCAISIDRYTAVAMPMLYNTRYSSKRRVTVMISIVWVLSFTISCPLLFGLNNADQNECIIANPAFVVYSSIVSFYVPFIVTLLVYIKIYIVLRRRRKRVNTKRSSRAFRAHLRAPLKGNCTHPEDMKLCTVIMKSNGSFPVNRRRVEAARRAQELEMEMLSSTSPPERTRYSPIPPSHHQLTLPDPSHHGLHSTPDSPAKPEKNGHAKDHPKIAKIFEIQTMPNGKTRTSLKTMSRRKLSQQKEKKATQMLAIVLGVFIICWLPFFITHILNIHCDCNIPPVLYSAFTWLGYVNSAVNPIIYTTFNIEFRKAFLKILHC

SMILES | Potency [1] | Potency [2] | Potency [3] | Potency [4] | Potency [5] | Potency [6] | Potency [7] | Potency [8] | Potency [9] | Potency [10] | Potency [11] | Potency [12] | Potency [13] | Potency [14] | Potency [15] | Potency [16] | Potency [17] | Potency [18] | Potency [19] | Potency [20]
O=C(CCS)OCC(COC(=O)CCS)(COC(=O)CCS)COC(=O)CCS | inactive | inactive | inactive | inactive | inactive | inactive | inactive | inactive | inactive | inactive | inactive | inactive | inactive | inactive | inactive | inactive | inactive | – | – | –
CC(C)CCCO | inactive | inactive | inactive | inactive | inactive | inactive | inactive | inactive | inactive | inactive | inactive | inactive | inactive | inactive | inactive | inactive | inactive | inactive | inactive | –
CN(C)C(=O)Oc1ccc[n+](C)c1 | inactive | inactive | inactive | inactive | inactive | inactive | inactive | inactive | inactive | inactive | inactive | inactive | inactive | inactive | – | inactive | inactive | inactive | – | inactive
C1CSCCS1 | inactive | inactive | inactive | inactive | inactive | inactive | inactive | inactive | inactive | inactive | inactive | inactive | inactive | inactive | inactive | inactive | inactive | inactive | inactive | –
CC(=O)c1ccccc1N | inactive | inactive | inactive | inactive | inactive | inactive | inactive | inactive | inactive | inactive | inactive | inactive | inactive | inactive | – | inactive | inactive | inactive | – | inactive
C=C(C)[C@H]1CC=C(C)CC1 | inactive | inactive | inactive | inactive | inactive | inactive | inactive | inactive | inactive | inactive | inactive | inactive | inactive | inactive | – | inactive | – | inactive | inactive | inactive
CC[C@H](C)[C@@H](C(=O)O)n1sc2ccccc2c1=O | inactive | 54.5 µM (active) | inactive | inactive | inactive | inactive | inactive | inactive | inactive | inactive | inactive | inactive | inactive | inactive | – | inactive | inactive | – | – | inactive
CCc1ccc(C=O)cc1 | inactive | inactive | inactive | inactive | inactive | inactive | inactive | inactive | inactive | inactive | inactive | inactive | inactive | inactive | – | inactive | inactive | inactive | inactive | inactive
O=C(O)c1ccc([N+](=O)[O-])cc1 | inactive | inactive | inactive | inactive | inactive | inactive | inactive | inactive | inactive | inactive | inactive | inactive | inactive | inactive | – | inactive | inactive | inactive | inactive | inactive
Nc1ccc(N=Nc2ccccc2)c(N)n1 | 30.8 µM (active) | 1.73 µM (active) and 2.73 µM (active) and 2.37 µM (active) | inactive | inactive | inactive | inactive | inactive | inactive | inactive | inactive | inactive | inactive | inactive | inactive | inactive | – | – | inactive | inactive | –
Cc1cc(C)c(N)c(Cl)c1 | inactive | inactive | inactive | inactive | inactive | inactive | inactive | inactive | inactive | inactive | inactive | inactive | inactive | inactive | inactive | inactive | inactive | – | inactive | –
C=C(C)[C@@H]1CC[C@@H](C)C[C@@H]1O | inactive | inactive | inactive | inactive | inactive | inactive | inactive | inactive | inactive | inactive | inactive | inactive | inactive | inactive | – | inactive | inactive | inactive | inactive | inactive
